Screening data deposited in PubChem by National Center for Advancing Translational Sciences (NCATS).
LDHA inh: qHTS assay for inhibitors of human lactate dehydrogenase | actives 0.15% (n = 480,000) | AID 1347041, 2019 | L-lactate dehydrogenase A chain (Homo sapiens), P00338 | activity change, % (values are at about 110 or 230 µM) | purified LDHA, NADH/diaphorase-resazurin fluorescence; hits give low values; in the data active = activity change below about -30%; inconclusive = mostly about -25% to -30%;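 also: plate controls were DMSO wells for no effect and wells without enzyme for full effect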
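Remaining NADH was detected by diaphorase (0.133 mg/mL) converting 37 µM resazurin to fluorescent resorufin, read at 0 and 20 minutes. The preceding 5-minute room-temperature reaction used 2 nM LDHA, 0.2 mM sodium pyruvate and 0.06 mM NADH at pH 7.4.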
RORg inh: qHTS for inhibitors of ROR gamma transcriptional activity; Nuclear receptor ROR-gamma (Mus musculus), P51450; Drosophila S2 Gal4-RORgamma UAS-luciferase reporter, 20 h; Potency, µM (titrated, usually from 53.6 µM), inactives show at the highest dose activity change, negative = inhibition, most hits filed as inhibitors; actives 5.4% (n = 310,000); also: potency is read from the fitted curve at half-maximal effect; nearly all actives have a fitted effect of over 60% in size
Target sequence (P51450 whole entry, looked up, the tested form may be a part): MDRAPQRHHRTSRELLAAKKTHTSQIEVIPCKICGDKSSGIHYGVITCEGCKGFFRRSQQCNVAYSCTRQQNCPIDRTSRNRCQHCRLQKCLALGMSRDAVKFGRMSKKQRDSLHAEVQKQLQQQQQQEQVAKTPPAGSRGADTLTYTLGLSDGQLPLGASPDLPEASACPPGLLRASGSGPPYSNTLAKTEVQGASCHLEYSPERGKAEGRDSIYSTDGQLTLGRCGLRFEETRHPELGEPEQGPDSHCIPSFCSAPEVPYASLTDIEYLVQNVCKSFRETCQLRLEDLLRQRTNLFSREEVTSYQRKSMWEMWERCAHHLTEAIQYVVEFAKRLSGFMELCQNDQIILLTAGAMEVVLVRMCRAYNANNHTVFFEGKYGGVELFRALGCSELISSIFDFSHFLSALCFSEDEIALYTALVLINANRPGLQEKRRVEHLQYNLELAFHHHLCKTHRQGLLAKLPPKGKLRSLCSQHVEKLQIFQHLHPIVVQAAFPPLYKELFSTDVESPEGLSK
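Compounds are pin-transferred onto Drosophila Schneider cells expressing a copper-inducible Gal4–ROR gamma transactivation domain fusion. After 1 hr, copper sulfate is added to 700 uM final; luciferase is read 20 hr later.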
IL-1B inflam inh: qHTS for Inhibitors of Inflammasome Signaling: IL-1-beta AlphaLISA Primary Screen. THP-1 LPS/ATP IL-1B secretion, AlphaLISA, 16 h; hits give low values. actives 4.7% (n = 360,000). activity change, % at 57.5 µM. AID 743279, 2014; in the data active = activity change below about -50%; inconclusive = mostly about -30% to -49%
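THP-1 cells pretreated 1 hr with compounds (up to 57.5 uM final), then stimulated with LPS (250 ng/mL final) plus ATP (1.25 mM final); secreted IL-1B measured by AlphaLISA after 16 hr, decreased signal indicating inhibition.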
Gal4-VP16 FLuc: VP16 counterscreen qHTS for inhibitors of ROR gamma transcriptional activity; actives 3.5% (n = 310,000); Potency, µM (top dose mostly 53.6 µM), inactives show top-dose activity, negative = inhibition, most hits filed as inhibitors; Drosophila S2 Gal4-VP16 UAS-luciferase, luminescence, 20 h;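 also: Gal4-VP16 expression switched on by copper sulfate through the metallothionein promoter; potency is read from the fitted curve at half-maximal effect; nearly all actives have a fitted effect of over 50% in size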
DT40 TDP1 no CPT: qHTS for Inhibitors of human tyrosyl-DNA phosphodiesterase 1 (TDP1): qHTS in cells in absence of CPT | AID 686978, 2013 | Potency, µM (top dose mostly 46.2 µM), for inactives: at the top dose activity change, negative = growth inhibition, usual class: inhibitors | actives 15% (n = 420,000) | DT40 Tdp1-/- hTDP1 cells, no CPT, ATP luminescence, 48 h; also: potency is read from the fitted curve at half-maximal effect; nearly all actives have a fitted effect of over 55% in size
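Growth kinetics read by CellTiter-Glo luminescence after ≥48 hr at 37 °C. Cells: DT40 Tdp1-/- stably carrying human TDP1, 400 per well, compound exposure in the absence of CPT (DMSO vehicle).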
TDP1 cell CPT: qHTS for Inhibitors of human tyrosyl-DNA phosphodiesterase 1 (TDP1): qHTS in cells in presence of CPT; Potency, µM (highest dose often 46.2 µM), for the others: top-dose activity change, negative = growth inhibition, usual class: inhibitors; chicken DT40 Tdp1-/-;hTDP1 cells + 20 nM CPT, ATP luminescence, 48 h; AID 686979, 2013; actives 12% (n = 420,000); also: potency is read from the fitted curve at half-maximal effect; nearly all actives have a fitted effect of over 55% in size
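Chicken DT40 Tdp1-/- cells complemented with human TDP1, 400 cells/well, exposed to compounds plus 20 nM camptothecin for at least 48 h at 37 C; viability read as ATP content by CellTiter-Glo luminescence.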
* hit, by the source's call. Only some compounds are listed: those with a hit (about 18% of all), similar ones and a draw of the others. Unless noted, calls follow the shape of the dose curve; as a rule, active = well fitted curve in the direction sought with a large enough effect; inconclusive = small, poorly fitted or top-dose-only effect, or another doubt; inactive = no such curve, though single readings can be large; an effect the other way counts as inactive or inconclusive. Unless noted, % is scaled to controls: 0 for no effect and ±100 for the full control effect.

Results for CCOc1ccc(NC(=O)CSc2nc3ccccc3c(=O)n2CC2CCCO2)cc1 (stereo unspecified) ?
LDHA inh: -5

What do the screens show for `COc1ccc(C(=O)Nc2ccc(O)c(-c3nc4ccccc4o3)c2)c(OC)c1`?
LDHA inh: 8

Results for COC(=O)[C@@]12C[C@@H](CC(=O)NCc3ccc(C)o3)C(=O)N(Cc3ccc4c(c3)OCO4)C1=CCC(C)(C)C2 ?
LDHA inh: -2; IL-1B inflam inh: inconclusive; DT40 TDP1 no CPT: 12µM*; TDP1 cell CPT: 21µM*

How did C=C(C)COc1ccc2c(C)c(CC(=O)Nc3ccc4c(c3)OCCO4)c(=O)oc2c1 do in these assays?
LDHA inh: 1

Results for O=C(NCc1ccc(Cl)cc1)C1CCN(S(=O)(=O)c2cc([N+](=O)[O-])ccc2Cl)CC1 ?
LDHA inh: -2; RORg inh: inconclusive; IL-1B inflam inh: -17; Gal4-VP16 FLuc: inconclusive; DT40 TDP1 no CPT: 16µM*; TDP1 cell CPT: 23µM*

How did COc1ccc(NC(=O)c2ccc(-c3ccccc3C(F)(F)F)o2)cc1 do in these assays?
LDHA inh: 0; RORg inh: 7%; IL-1B inflam inh: 2; Gal4-VP16 FLuc: 4%; DT40 TDP1 no CPT: 16µM*; TDP1 cell CPT: inconclusive

How did Cc1cc(C)nc(/N=C(\N)Nc2ccc(-c3ccccc3)cc2)n1 do in these assays?
LDHA inh: -7; RORg inh: 37%; Gal4-VP16 FLuc: -7%; DT40 TDP1 no CPT: 9.2µM*; TDP1 cell CPT: 7.3µM*

Results for Cc1ccc(/C=N/NC(=O)c2cc(-c3ccccc3)nc3ccccc23)o1 ?
LDHA inh: -3; RORg inh: 4µM*; IL-1B inflam inh: 41; Gal4-VP16 FLuc: 7.1µM*; DT40 TDP1 no CPT: 9.2µM*; TDP1 cell CPT: 18µM*

What do the screens show for `O=C(CN1C(=O)C(c2ccc(F)cc2)=NC12CCCC2)Nc1ccc(F)cc1`?
LDHA inh: -3; RORg inh: -16%; IL-1B inflam inh: -20; Gal4-VP16 FLuc: inconclusive; DT40 TDP1 no CPT: 5.8µM*; TDP1 cell CPT: 8.2µM*

How did NS(=O)(=O)c1cccc(NC(=O)CSc2ncc(C(F)(F)F)cc2Cl)c1 do in these assays?
LDHA inh: 1; RORg inh: 5%; IL-1B inflam inh: -111*; Gal4-VP16 FLuc: -3%; DT40 TDP1 no CPT: -29%; TDP1 cell CPT: -40%

What do the screens show for `COc1ccc(CCNCc2csc3nc4ccccc4n23)cc1OC`?
LDHA inh: 1; RORg inh: -34%; IL-1B inflam inh: -7; Gal4-VP16 FLuc: 6.3µM*; DT40 TDP1 no CPT: 9.2µM*; TDP1 cell CPT: 12µM*

How did CCOc1cc(C#N)ccc1OCC(=O)c1ccc2c(c1)CCCC2 do in these assays?
LDHA inh: 1

How did COC(=O)c1cc(C)nc2c1c(=O)nc(SCc1ccccc1F)n2C1CC1 do in these assays?
LDHA inh: 1; DT40 TDP1 no CPT: -18%; TDP1 cell CPT: -3%

How did COC(=O)c1ccc(Nc2cc(C)nc(-c3ccccc3O)n2)cc1 do in these assays?
LDHA inh: -1; RORg inh: -11%; IL-1B inflam inh: -11; Gal4-VP16 FLuc: -8%; DT40 TDP1 no CPT: inconclusive; TDP1 cell CPT: inconclusive
